In PubChem BioAssay (NCI):
This is part of a sample that, as a whole, favours compounds with a hit. Of some 83,000 tested, about 20% had one in any assay.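 Negative percent growth values reflect cell death: -40 means 40% of the cells present at the start died, and -100 means all died.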 Active and inactive are the calls of the source. How the source made its calls: active means growth percent below 10; inactive means the rest.

What was measured:
Assay in all cases: NCI-60 one-dose screen, 48 h (100 = growth as untreated, 0 = no growth, -100 = all killed)
Details in all cases: 10 µM unless noted
NCI-H23 lung = system: NCI-H23 lung
NCI-H226 lung = system: NCI-H226 lung
NCI-H322M lung = system: NCI-H322M lung
HOP-62 NSCLC = system: HOP-62 NSCLC
NCI-H460 lung = system: NCI-H460 lung
HOP-92 NSCLC = system: HOP-92 NSCLC
NCI-H522 lung = system: NCI-H522 lung
A549/ATCC NSCLC = system: A549/ATCC NSCLC
786-0 renal = system: 786-0 renal
COLO 205 colon = system: COLO 205 colon

Measured: growth

CC1Cc2c(N(C)C)ncnc2N(C)c2ccc(O)cc21 (stereo not given)
inactive: NCI-H23 lung 92.8% | NCI-H226 lung 104% | NCI-H322M lung 96.5% | HOP-62 NSCLC 72.8% | NCI-H460 lung 97.7% | HOP-92 NSCLC 81.2% | NCI-H522 lung 49.1% | A549/ATCC NSCLC 85.1% | 786-0 renal 81.4% | COLO 205 colon 103%

NC(N)=NC(N)=Nc1ccccc1-c1ccccc1
inactive: NCI-H23 lung 100% | NCI-H226 lung 111% | NCI-H322M lung 105% | HOP-62 NSCLC 115% | NCI-H460 lung 105% | HOP-92 NSCLC 109% | NCI-H522 lung 106% | A549/ATCC NSCLC 105% | 786-0 renal 106% | COLO 205 colon 125%

COC1=CC(c2ccc[nH]2)=N/C1=C\c1[nH]c(C)c(C(=O)CCCCC(=O)NCc2ccccc2)c1C
active: NCI-H460 lung 1.07% | HOP-92 NSCLC -55.5% | NCI-H522 lung -33.5% | A549/ATCC NSCLC 1.81%
inactive: NCI-H23 lung 31.6% | NCI-H226 lung 28.6% | NCI-H322M lung 77% | HOP-62 NSCLC 57.1% | 786-0 renal 18.9% | COLO 205 colon 55.2%

COc1ccc(/C(=N/O)c2cc(OC)c(OC)c(OC)c2)c(OC)c1N
active: NCI-H522 lung 0.281%
inactive: NCI-H23 lung 51.9% | NCI-H226 lung 80.7% | NCI-H322M lung 48.4% | HOP-62 NSCLC 33.7% | NCI-H460 lung 14.5% | HOP-92 NSCLC 53.2% | A549/ATCC NSCLC 45.6% | 786-0 renal 30.6% | COLO 205 colon 20.2%

COc1ccc(C(=O)c2cc(OC)c(OC)c(OC)c2)cc1/C=C/C(=O)c1ccc2c(c1)OCO2
inactive: NCI-H322M lung 52.9% | HOP-62 NSCLC 69.8% | NCI-H460 lung 14.6% | HOP-92 NSCLC 64% | A549/ATCC NSCLC 53.5% | 786-0 renal 29.6% | COLO 205 colon 27.9%
active: NCI-H23 lung -3.44% | NCI-H226 lung 0.564% | NCI-H522 lung -43%

O=S(=O)(O)CCl
inactive: NCI-H23 lung 97.2% | NCI-H226 lung 106% | NCI-H322M lung 105% | HOP-62 NSCLC 112% | NCI-H460 lung 113% | HOP-92 NSCLC 106% | NCI-H522 lung 77.8% | A549/ATCC NSCLC 103% | 786-0 renal 99.1% | COLO 205 colon 113%

COc1ccc2c(c1)C(=O)/C(=C/c1ccc(O)cc1)O2
inactive: NCI-H23 lung 93.9% | NCI-H226 lung 78.2% | NCI-H322M lung 86.6% | HOP-62 NSCLC 90.8% | NCI-H460 lung 91.2% | A549/ATCC NSCLC 91.8% | 786-0 renal 101% | COLO 205 colon 24.8%
active: HOP-92 NSCLC -40% | NCI-H522 lung -97.9%

COc1cc(Cn2c(SCCC(=O)Nc3ccc(F)cc3)nc3ccccc3c2=O)cc(OC)c1OC
inactive: NCI-H23 lung 90.5% | NCI-H226 lung 79% | NCI-H322M lung 81.1% | HOP-62 NSCLC 82.7% | NCI-H460 lung 96.8% | HOP-92 NSCLC 55.1% | NCI-H522 lung 53.8% | A549/ATCC NSCLC 83.5% | 786-0 renal 90.5% | COLO 205 colon 95.8%

Cc1cccc(NC(=O)c2sc3nc4c(cc3c2N)CCCC4)c1
inactive: NCI-H23 lung 65% | NCI-H226 lung 64.8% | NCI-H322M lung 37.2% | HOP-62 NSCLC 37.8% | NCI-H460 lung 27.6% | HOP-92 NSCLC 56.5% | NCI-H522 lung 24.5% | A549/ATCC NSCLC 31.5% | 786-0 renal 59.8% | COLO 205 colon 26.9%

O=C(/C=C/c1ccccc1)n1c(-c2ccc(Cl)cc2)nc2ccccc21
inactive: NCI-H322M lung 45%
active: NCI-H23 lung -24.5% | NCI-H226 lung -55.3% | HOP-62 NSCLC -48.8% | NCI-H460 lung 0.538% | HOP-92 NSCLC -39.4% | NCI-H522 lung -72.4% | A549/ATCC NSCLC -4.99% | 786-0 renal -17.7% | COLO 205 colon -60.8%

CCCCNc1nnc(-c2cc(-c3cc4ccccc4o3)nn2-c2ccccc2)o1
inactive: NCI-H23 lung 96.7% | NCI-H226 lung 86.2% | NCI-H322M lung 87.4% | HOP-62 NSCLC 110% | NCI-H460 lung 98.7% | HOP-92 NSCLC 46.4% | NCI-H522 lung 80% | A549/ATCC NSCLC 82% | 786-0 renal 93% | COLO 205 colon 105%

Nc1c(C(=O)Nc2ccccc2)sc2nc3c(cc12)CCCCC3
active: HOP-62 NSCLC 7.61% | NCI-H460 lung 6.63% | HOP-92 NSCLC -4.43% | COLO 205 colon 9.29%
inactive: NCI-H23 lung 36.6% | NCI-H226 lung 27.3% | NCI-H322M lung 21.3% | NCI-H522 lung 30.2% | A549/ATCC NSCLC 18.4% | 786-0 renal 15.7%

ClC1=C(Cl)C(Cl)=C(Cl)C1=Cc1ccc(Cl)cc1Cl
active: NCI-H23 lung -53.5% | NCI-H226 lung -33.9% | NCI-H460 lung -16.3% | HOP-92 NSCLC -81% | NCI-H522 lung -22.8% | A549/ATCC NSCLC -38.4% | 786-0 renal -40.3% | COLO 205 colon -34.1%
inactive: NCI-H322M lung 11.3% | HOP-62 NSCLC 10.9%

O=C(NCCCN1CCN(CCCNC(=O)C2CCCCC2)CC1)C1CCCCC1
inactive: NCI-H23 lung 111% | NCI-H226 lung 105% | NCI-H322M lung 91.9% | HOP-62 NSCLC 94.7% | NCI-H460 lung 101% | HOP-92 NSCLC 70.5% | NCI-H522 lung 95% | A549/ATCC NSCLC 101% | 786-0 renal 96.5% | COLO 205 colon 104%

C=C1C(=O)O[C@H]2[C@H]1CC/C(Cn1cc(-c3ccsc3)nn1)=C\CC[C@@]1(C)O[C@@H]21
inactive: NCI-H322M lung 72.7% | HOP-62 NSCLC 28.4% | NCI-H460 lung 41% | A549/ATCC NSCLC 13.8%
active: NCI-H23 lung -14.9% | NCI-H226 lung 7.54% | HOP-92 NSCLC -72.9% | NCI-H522 lung -67.8% | 786-0 renal -86.7% | COLO 205 colon -61%

C=CC(=O)N[C@H](/C=C/C(=O)OCC)Cc1ccc(-c2cc(Cl)cc(Cl)c2)cc1
inactive: NCI-H23 lung 76.1% | NCI-H226 lung 68.9% | NCI-H322M lung 92.9% | HOP-62 NSCLC 88.4% | NCI-H460 lung 98.7% | HOP-92 NSCLC 73.7% | NCI-H522 lung 51.1% | A549/ATCC NSCLC 76.4% | 786-0 renal 96% | COLO 205 colon 95.8%

Cc1cc(Nc2nc(C(=O)Nc3ccccc3)nc3ccccc23)n[nH]1
inactive: NCI-H23 lung 77.5% | NCI-H226 lung 67.1% | NCI-H322M lung 56.5% | HOP-62 NSCLC 60% | NCI-H460 lung 37.6% | HOP-92 NSCLC 51.2% | NCI-H522 lung 59% | A549/ATCC NSCLC 62.4% | 786-0 renal 56.2% | COLO 205 colon 76%

CCOP(=O)(CCN1CCN(CCCCCOc2cc3c(cc2OC)C(=O)N2CCC[C@H]2C=N3)CC1)OCC
active: HOP-92 NSCLC -47.9%
inactive: NCI-H23 lung 104% | NCI-H226 lung 114% | NCI-H322M lung 140% | HOP-62 NSCLC 109% | NCI-H460 lung 75.5% | NCI-H522 lung 62.7% | A549/ATCC NSCLC 93.9% | 786-0 renal 99.1% | COLO 205 colon 71.4%

C=C1C(=O)O[C@H]2[C@H]1CC/C(COC(=O)NCCc1ccc(OC)cc1)=C\CC[C@@]1(C)O[C@@H]21
active: NCI-H226 lung 0.324% | NCI-H522 lung -64.6% | 786-0 renal -31.9% | COLO 205 colon -52.6%
inactive: NCI-H23 lung 66.6% | NCI-H322M lung 88.4% | HOP-62 NSCLC 62.6% | NCI-H460 lung 68.7% | HOP-92 NSCLC 21.9% | A549/ATCC NSCLC 64.1%

O=C(CCCn1c(=O)c2sc3ccccc3c2n2nnc(-c3ccccc3)c12)NCCc1cnc[nH]1
active: NCI-H23 lung -20.4% | NCI-H322M lung -13.7% | HOP-62 NSCLC -59.8% | NCI-H460 lung -44.1% | HOP-92 NSCLC -54.5% | NCI-H522 lung -71.9% | A549/ATCC NSCLC -45.7% | 786-0 renal -77.7% | COLO 205 colon -36.8%
inactive: NCI-H226 lung 105%

CC1(C)OC2COC3(C(=O)O)OC(C)(C)OC3C2O1 (stereo not given)
inactive: NCI-H23 lung 97.8% | NCI-H226 lung 99.9% | NCI-H322M lung 98.6% | HOP-62 NSCLC 91.2% | NCI-H460 lung 103% | HOP-92 NSCLC 98.3% | NCI-H522 lung 90.2% | A549/ATCC NSCLC 95.5% | 786-0 renal 104% | COLO 205 colon 98.8%
